We go through 51 compounds from ChEMBL document CHEMBL3988442, “University of Dundee, Small-Polar-MMV Screening Library” (2021).

Test [1] addresses T1, Aspartate--tRNA(Asp/Asn) ligase (Mycobacterium tuberculosis (strain ATCC 25618 / H37Rv)) (UniProt P9WFW3).
T1 sequence (whole entry): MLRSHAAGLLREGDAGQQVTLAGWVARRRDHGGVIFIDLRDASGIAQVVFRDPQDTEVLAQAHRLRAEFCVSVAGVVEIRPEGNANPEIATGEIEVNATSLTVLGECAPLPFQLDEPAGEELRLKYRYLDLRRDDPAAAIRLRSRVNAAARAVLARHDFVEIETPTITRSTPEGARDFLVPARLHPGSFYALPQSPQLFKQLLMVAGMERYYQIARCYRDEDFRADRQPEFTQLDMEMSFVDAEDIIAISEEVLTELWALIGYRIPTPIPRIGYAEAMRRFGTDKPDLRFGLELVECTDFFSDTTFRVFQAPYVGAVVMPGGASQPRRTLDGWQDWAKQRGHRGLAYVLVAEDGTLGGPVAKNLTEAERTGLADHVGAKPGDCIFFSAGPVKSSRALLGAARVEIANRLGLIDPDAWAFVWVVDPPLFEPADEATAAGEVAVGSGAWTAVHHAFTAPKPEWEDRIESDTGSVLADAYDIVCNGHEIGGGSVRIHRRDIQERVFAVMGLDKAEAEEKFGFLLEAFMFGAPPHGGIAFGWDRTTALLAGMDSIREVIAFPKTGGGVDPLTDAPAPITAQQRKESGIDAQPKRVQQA
Kind of test: Assay for Asp RNA synthetase-1 from Mycobacterium tuberculosis. The test is classed as functional. Set-up: scale not given: direction of the effect not stated beside the values. To be noted: 30 µM.

Test [2] deals with Shiga toxin 2 (Escherichia coli O157:H7) (UniProt P09385+P09386). The test can be described thus: E. coli 0.157:H7 Shiga Toxin SOP - stx2 screening assay. To be noted: 30 µM. The arrangement: scale not given: direction of the effect not stated beside the values. The test is classed as functional.

Regarding `CN(CCCc1ccccc1)Cc1nc2c(cnn2C)c(=O)[nH]1`, the values for the Percent Effect in test [1] and in test [2] were 1.38% and 28.4%, respectively.

As for `CC(=O)NCCc1ccc(S(=O)(=O)N(CC(C)C)C(C)C)s1`, the Percent Effect was 7.1% in test [1] and -42.2% in test [2].

Take `CC(C)CN1CCC(C(=O)Nc2cc(C(F)(F)F)c[nH]c2=O)CC1`: the figures for the Percent Effect in test [1] and in test [2] were -2.61% and -33.9%, respectively.

Regarding `Cn1cc(N2CC3(CCN(CC4CCOCC4)CC3)OCC2=O)cn1`, the Percent Effect in test [1] is -2.85%; in test [2] it was -32.8%.

As for `CCc1ccc(CN2CCC3(CC2)NC(=O)CC3c2ccncc2)o1` (configuration not stated), the Percent Effect in test [1] is 7.7%; in test [2] it was -9.95%.

`CC(NC(=O)CN(C)S(C)(=O)=O)c1nnc2n1CCCCC2` (configuration not stated): the Percent Effect in test [1] was 5%; in test [2], -25.1%.

With `CC(=O)N1CCCC(c2cnc(-c3c(C)nn(C)c3C)cn2)C1` (configuration not stated), the Percent Effect in test [1] was -3.49%; in test [2], -14.1%.

As for `c1cnn(CCNCc2csc(-c3ccsc3)n2)c1`, the Percent Effect was -3.52% in test [1] and -113% in test [2].

`O=C1N(c2ccc(Br)cc2)Cc2nc(=O)[nH]n21`: the Percent Effect in test [1] is -4.79%; in test [2], -34.3%.

For `CC(Cn1cncn1)NCc1nncn1C1CCCCC1` (configuration not stated), the results for the Percent Effect in test [1] and in test [2] were -4.88% and 2.43%, respectively.

With `O=C1[C@@H]2CCN(Cc3ccncc3)C[C@@H]2OCCN1c1ccccc1`, the Percent Effect in test [1] was -1.46%; in test [2], -5.4%.

With `Cc1ccc(NC2CCN(C(=O)c3cnc(C)s3)CC2)nn1`, the Percent Effect in test [1] was -1.51%; in test [2], -19.5%.

As for `COc1ccc(-n2ccc(C(=O)N3CCN(C)CC3C)n2)cc1` (configuration not stated), the Percent Effect was -10.9% in test [1] and -0.158% in test [2].

Regarding `O=C(NCCn1ccnc1)N1CCN(Cc2cccs2)CC1`, the results for the Percent Effect in test [1] and in test [2] were 0.0694% and -34.2%, respectively.

`CCc1nc(C2CCCN2C(=O)c2cc(C3CC3)[nH]n2)no1` (configuration not stated): the Percent Effect is -7.78% in test [1] and 8.24% in test [2].

For `CCNC(=O)[C@@H]1C[C@H](NC(=O)Cc2ccsc2)CN1Cc1ccc(C)o1`, the Percent Effect is -0.518% in test [1] and 18.7% in test [2].

In the case of `CCCc1nnsc1C(=O)NCC1CCN(c2ccccn2)CC1`, the Percent Effect in test [1] is -7.59%; in test [2], -0.668%.

For the compound `Cc1nc(C2CCCCN2C(=O)c2ccccc2)ncc1C(=O)N(C)C` (configuration not stated), the Percent Effect in test [1] is -6.63%; in test [2] it was -5.42%.

As for `Cn1ncc2c1C(COCC1CC1)CN(Cc1nccs1)C2` (configuration not stated), the Percent Effect in test [1] is 11.3%; in test [2], -37.3%.

For the compound `CSCC(=O)N1CCCC(n2ccnc2C(C)C)C1` (configuration not stated), the Percent Effect is -2.84% in test [1] and 28.1% in test [2].

With `COc1ccc(CC(=O)N2CCCC(n3cc(C)cn3)C2)cc1F` (configuration not stated), the Percent Effect was -0.544% in test [1] and 12.2% in test [2].

As to `COc1ccccc1C(=O)N(C)Cc1ncc(C)c(OC)c1C`, the Percent Effect in test [1] was -4.81%; in test [2] it was 11.8%.

Regarding `CC(C)CCN1CN=C(NS(=O)(=O)c2ccc(F)cc2)NC1`, the Percent Effect in test [1] is -1.13%; in test [2], -27.2%.

Take `Cc1ccoc1C(=O)N1CCO[C@H]2[C@H](OCCN(C)C)CC[C@@H]21`: the Percent Effect in test [1] was -1.25%; in test [2], -12.2%.

Turning to `CC(C)c1noc(CN2CCN(C(=O)c3ccccc3F)CC2)n1`, the Percent Effect is -2.91% in test [1] and 12.1% in test [2].

As to `Cc1cc(=O)n2ncnc2n1CC(O)c1cc(F)ccc1F` (configuration not stated), the values for the Percent Effect in test [1] and in test [2] were 3.44% and 1.57%, respectively.

Regarding `Cc1ccc(CNC(CN2CCN(C)CC2)c2ccccc2)cc1` (configuration not stated), the results for the Percent Effect in test [1] and in test [2] were 3.88% and -2.09%, respectively.

`C[C@@H]1C(=O)NC[C@H]2CN(CCc3ccccc3)C[C@H]21`: the Percent Effect in test [1] is 4.21%; in test [2] it was -4.99%.

As to `Cc1cnn(CCNCc2ccc(F)cc2Cl)c1`, the Percent Effect in test [1] is 0.495%; in test [2], -22.9%.

For `Cc1noc([C@H]2COC[C@H]3CN(C(=O)Cc4ccc(F)cc4)C[C@H]32)n1`, the figures for the Percent Effect in test [1] and in test [2] were -3.45% and 23.4%, respectively.

`Cc1ccc(CN(Cc2cccnc2)C2CC(C)(C)NC(C)(C)C2)s1`: the values for the Percent Effect in test [1] and in test [2] were 3.32% and 13.4%, respectively.

Consider `CNc1cc2c(nn1)CCN(C(=O)c1cccc3c1OCO3)C2`, for which the Percent Effect in test [1] is -7.31%; in test [2], 1.76%.

With `CCn1cc2c(n1)CN(Cc1ccncc1)CC2COCC1CC1` (configuration not stated), the figures for the Percent Effect in test [1] and in test [2] were 1.43% and -18.6%, respectively.

In the case of `CN(Cc1ccccc1Br)C(=O)Cn1nc(-c2ccc(F)cc2)oc1=O`, the values for the Percent Effect in test [1] and in test [2] were 7.4% and -11.3%, respectively.

Regarding `Cc1nc(C2CCCN(C(=O)c3ccco3)C2)no1` (configuration not stated), the Percent Effect is -1.47% in test [1] and -1.79% in test [2].

As for `Cc1cccc(N2CCN(CCNC(=O)c3ccnn3C)CC2)c1`, the Percent Effect in test [1] is 5.62%; in test [2] it was -28.1%.

Regarding `Cc1nn(C)c(C)c1C1CCCN1Cc1cccc(C(=O)N(C)C)c1` (configuration not stated), the Percent Effect was -0.742% in test [1] and -11.2% in test [2].

Take `Cc1ccc(C2CSCCN2C(=O)C2=CCCC2)o1` (configuration not stated): the Percent Effect in test [1] was 6.9%; in test [2] it was 5.19%.

Regarding `Cc1ccc(C2CSCCN2C(=O)c2ccc(C(N)=O)cc2)o1` (configuration not stated), the Percent Effect was -1.11% in test [1] and 8.19% in test [2].

In the case of `O=C(c1cccnc1)N1CCC2(CC1)CCN(c1ccsc1)C2=O`, the Percent Effect is 3.8% in test [1] and -6.67% in test [2].

With `CN(C)C(CNC(=O)c1cc2c([nH]c1=O)CCCC2=O)c1ccsc1` (configuration not stated), the Percent Effect in test [1] is 2.97%; in test [2], -21.1%.

In the case of `Cc1noc(C)c1C(=O)NCC(O)c1ccc(F)cc1F` (configuration not stated), the Percent Effect in test [1] is -2.01%; in test [2], 20.4%.

Regarding `Cc1cc2n(n1)CC(CNC1CCN(c3ccc(F)cc3)CC1)CN2` (configuration not stated), the Percent Effect in test [1] was 4.19%; in test [2], -37.2%.

Turning to `CC(C)CN1C[C@H]2CCN(Cc3cccnc3)CC[C@H]2S1(=O)=O`, the results for the Percent Effect in test [1] and in test [2] were -4.32% and 4.22%, respectively.

With `CCn1nnc2c1C(COC)CN(Cc1ccsc1)C2` (configuration not stated), the Percent Effect is -1.23% in test [1] and -3.86% in test [2].

With `CCn1cc(NC(=O)NCC(C)O)cn1` (configuration not stated), the Percent Effect in test [1] is -3.08%; in test [2] it was 3.43%.

Turning to `c1ccc(-c2ncc(CNC3CCc4ncnn4C3)cn2)cc1` (configuration not stated), the results for the Percent Effect in test [1] and in test [2] were -0.626% and 13.4%, respectively.

For the compound `CCSc1cc(C(=O)NCCC(=O)Nc2ccccn2)ccn1`, the results for the Percent Effect in test [1] and in test [2] were -1.96% and -56.5%, respectively.

In the case of `CC1CCN(c2ncc3c(n2)CN(c2ccccc2)C3=O)CC1`, the Percent Effect in test [1] was 3.06%; in test [2], -36.5%.

With `Cc1cc(C)c(CNC(=O)NCC2CCCO2)c(=O)[nH]1` (configuration not stated), the Percent Effect in test [1] was -3.97%; in test [2], 24.8%.

Regarding `O=C(NCC1(CO)CC1)c1cccc2ccccc12`, the values for the Percent Effect in test [1] and in test [2] were -3.45% and -0.178%, respectively.
